A selection: hits, their analogues and other compounds. The true share with any hit is near 1.7%.
TRPML1 blocker: inhibitors of human TRPML1 channel; 390,000 tested, 0.02% active; TRPML1-inducible cells, Ca2+ dye fluorescence, FDSS; active compounds read low; inhibition of EC80 agonist-evoked calcium signal; AID 624415; activity change, negative = inhibition, % (no concentration beside the values); Q9GZU1; in the data active means activity change below about -50%; inconclusive means between about -30% and that limit;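 further: stimulus is agonist 54-4 at its EC80 concentration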
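Tet-induced TRPML1-DL cells loaded with Ca8 no-wash calcium dye were read kinetically on FDSS. Compound addition was followed by EC80 agonist 54-4 (4 uM final); inhibition was read over 110 s.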
TRPML1 ag: human mucolipin-1 channel agonism; activation, % (test concentration not listed); TRPML1-expressing cells, Ca2+ dye fluorescence, FDSS; 410,000 tested, 0.12% active; in the data active means activation above about 50%; inconclusive means mostly about 30% to 49%
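Calcium fluorescence on an FDSS kinetic reader gave the read-out. Tet-induced TRPML1-DL cells were plated overnight, dye-loaded (Ca8 with quencher, 45-90 min, room temperature, dark), then read 110 s after compound addition, and again 110 s after 4uM final 54-4 (EC80).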
KCNH2 3.1 inh: blocks the human KCNH2 3.1 channel isoform. U2OS KCNH2 3.1, thallium flux FluxOr; active compounds read low. activity change, % (tested at about 1.8 µM). 340,000 tested, 0.95% active;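 active means maximum activity change below -70%; inconclusive means maximum activity change from -70% to -50%; inactive means maximum activity change above -50%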;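 further: thallium influx rate constant from kinetic fluorescence after stimulation buffer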
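Thallium flux read-out: FluxOr dye with Red40 quencher in HBSS/HEPES, 45 min at RT. Rate constants from kinetic reads were normalized to positive and negative DMSO controls. Cells: U2OS virally expressing the 3.1 isoform.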
TRHR enhancer-1: TRH receptor (human) allosteric enhancement; AID 493056; P34981; 360,000 tested, 0.66% active; TRHR cells, fluo-8 calcium fluorescence, EC20 TRH enhancement; enhancement, % at 2 µM; in the data active means enhancement above about 30%
Target sequence (P34981 whole entry, looked up): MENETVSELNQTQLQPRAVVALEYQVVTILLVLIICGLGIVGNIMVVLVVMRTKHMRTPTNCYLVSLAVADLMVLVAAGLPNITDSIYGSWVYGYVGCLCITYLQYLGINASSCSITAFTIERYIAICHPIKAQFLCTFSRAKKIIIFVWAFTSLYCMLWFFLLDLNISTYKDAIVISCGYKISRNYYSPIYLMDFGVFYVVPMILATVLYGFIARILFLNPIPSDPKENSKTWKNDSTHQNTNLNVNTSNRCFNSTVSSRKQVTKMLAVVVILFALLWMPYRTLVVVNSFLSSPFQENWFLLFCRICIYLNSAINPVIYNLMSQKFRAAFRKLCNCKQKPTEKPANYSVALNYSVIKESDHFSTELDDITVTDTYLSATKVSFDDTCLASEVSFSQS
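TRHR-expressing cells loaded with fluo-8 calcium dye were read kinetically (ex 480/em 530) during compound addition, then stimulated with an EC20 of TRH (10 nM final). Enhancement of the Gq-mediated intracellular calcium response was scored.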
TRHR agonist-1: activates the human TRH receptor. P34981. TRHR cells, calcium flux fluo-8, FDSS agonist mode. activation, % at 2 µM. 360,000 tested, 0.18% active; in the data active means activation above about 30%
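TRHR-expressing cells, plated overnight in medium with 10% serum, were loaded with fluo-8 calcium dye at room temperature. After a 10 s baseline, library compound was pin-added and calcium release was recorded kinetically (ex 480/em 530) as agonist response.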
KCNH2 WT inh: inhibitors of human wildtype KCNH2 potassium channel; AID 720551; 340,000 tested, 0.37% active; U2OS, BacMam KCNH2, thallium flux FluxOr; active compounds read low; activity change, % at 1.84 µM; Q12809;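 active means maximum activity change below -70%; inconclusive means maximum activity change between -70% and -50%; inactive means maximum activity change above -50%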
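U2OS cells transduced with wild-type KCNH2 virus are loaded with FluxOr dye for 45 min, and thallium flux is measured in kinetic reads before and after stimulation buffer. Rate constants are normalized to DMSO controls.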
TRHR enhancer-2: human TRH receptor allosteric enhancement confirmation; TRH receptor cell assay, enhancer confirmation qHTS; 970 tested, under 10 active; shares compounds with TRHR enhancer-1; activity change, negative = inhibition, % at 46.1 µM; AID 493076;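 further: compound effect scored on response to added TRH at EC20 of 10 nM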
TRHR agonist-2: human TRH receptor agonism confirmation | Potency, µM (doses to about 46.1 µM), usual class: activators | TRHR-expressing cells, agonist activation read-out | shares compounds with TRHR enhancer-1 | 970 tested, 8% active; further: nearly all actives have a fitted effect of over 75% in size
A number is an active result. Unless noted, the call rests on the fitted dose curve; in most records, active means well fitted curve in the direction sought with a large enough effect; inconclusive means small, poorly fitted or top-dose-only effect, or another doubt; inactive means no such curve, though single readings can be large; an effect the other way counts as inactive or inconclusive.

Results for O=c1c2ccccc2nc(-c2ccccc2)n1-c1ccc(O)cc1 ?
TRPML1 blocker: inconclusive; TRPML1 ag: inactive; KCNH2 3.1 inh: inactive; TRHR enhancer-1: 46; TRHR agonist-1: inactive; KCNH2 WT inh: inactive; TRHR enhancer-2: inactive; TRHR agonist-2: inactive

What do the screens show for `Cc1ccc(OCC(=O)N2CCCC(N3CCN(c4ccc(F)cc4)CC3)C2)cc1` (configuration not stated)?
TRPML1 blocker: inactive; TRPML1 ag: inactive; KCNH2 3.1 inh: -86; TRHR enhancer-1: inactive; TRHR agonist-1: inactive; KCNH2 WT inh: inactive

What do the screens show for `COC(=O)C1=C(c2ccccc2OCc2ccccc2)C[C@@H]2CC[C@H]1N2C(=O)NCc1ccccc1`?
TRPML1 blocker: inactive; TRPML1 ag: inactive; TRHR enhancer-1: inactive; TRHR agonist-1: inactive

What do the screens show for `CCCCCSc1cc(O)c(C(CNC)C(C)C)cc1OC` (configuration not stated)?
TRPML1 blocker: inactive; TRPML1 ag: inactive; KCNH2 3.1 inh: inactive; TRHR enhancer-1: inactive; TRHR agonist-1: inactive; KCNH2 WT inh: inactive

What do the screens show for `Cc1cccc(-n2c(O)c(/C=C/C=Nc3ccccc3)c(=O)[nH]c2=O)c1`?
TRPML1 blocker: inactive; TRPML1 ag: inactive; KCNH2 3.1 inh: inactive; TRHR enhancer-1: inactive; TRHR agonist-1: inactive; KCNH2 WT inh: inactive

Results for C#CCN1CCN(c2ccc(F)cc2)CC1 ?
TRPML1 blocker: inactive; TRPML1 ag: inactive; KCNH2 3.1 inh: inactive; TRHR enhancer-1: inactive; TRHR agonist-1: inactive; KCNH2 WT inh: inactive

What do the screens show for `[O]=[Sb]([OH])([OH])[c]1ccccc1`?
TRPML1 ag: inactive

How did CN1CCN(c2ccc(N)cc2)CC1 do in these assays?
TRPML1 blocker: inactive; TRPML1 ag: inactive; KCNH2 3.1 inh: inactive; TRHR enhancer-1: 89; TRHR agonist-1: inactive; KCNH2 WT inh: inactive; TRHR enhancer-2: inactive; TRHR agonist-2: inactive

What do the screens show for `NNC(=O)c1ccc(O)cc1`?
TRPML1 blocker: inactive; TRPML1 ag: inactive; KCNH2 3.1 inh: inactive; TRHR enhancer-1: 47; TRHR agonist-1: inactive; KCNH2 WT inh: inactive; TRHR enhancer-2: inactive; TRHR agonist-2: inactive

Results for Fc1ccc(C(OCCN2CCCC2)c2ccc(F)cc2)cc1 ?
TRPML1 blocker: inactive; TRPML1 ag: inactive; KCNH2 3.1 inh: -77; TRHR enhancer-1: inactive; TRHR agonist-1: inactive; KCNH2 WT inh: inactive

Results for O=c1[nH]c(=S)n(Cc2ccc(F)cc2)c(O)c1C=NCCCn1ccnc1 ?
TRPML1 blocker: inactive; TRPML1 ag: inactive; KCNH2 3.1 inh: -84; TRHR enhancer-1: inactive; TRHR agonist-1: inactive; KCNH2 WT inh: inactive

How did CCCCn1c(O)c(/C(C)=N/NC(=O)Nc2ccccc2)c(=O)[nH]c1=O do in these assays?
TRPML1 blocker: inactive; TRPML1 ag: inactive; KCNH2 3.1 inh: inactive; TRHR enhancer-1: 35; TRHR agonist-1: inactive; KCNH2 WT inh: inactive

What do the screens show for `C=CCn1c(=O)/c(=C\c2ccccn2)s/c1=C(/C#N)C(=O)NCC1CCCO1` (configuration not stated)?
TRPML1 blocker: inactive; TRPML1 ag: inactive; KCNH2 3.1 inh: inactive; TRHR enhancer-1: inactive; TRHR agonist-1: 46; TRHR enhancer-2: inactive; TRHR agonist-2: inconclusive

How did COC(=O)C1=C(c2cccc(OC)c2OC)C[C@@H]2CC[C@H]1N2C(=O)NCCS(C)=O (some centres not stated) do in these assays?
TRPML1 blocker: inactive; TRPML1 ag: inactive; KCNH2 3.1 inh: inactive; KCNH2 WT inh: -163

What do the screens show for `C=Cn1c(P(=S)(N2CCOCC2)N2CCOCC2)cc2c1CCCC2`?
TRPML1 blocker: inactive; TRPML1 ag: 68; KCNH2 3.1 inh: inactive; TRHR enhancer-1: inactive; TRHR agonist-1: inactive; KCNH2 WT inh: inactive

How did CC(C)CNP(=S)(c1ccccc1)C(C)(C)C (configuration not stated) do in these assays?
KCNH2 3.1 inh: inactive; TRHR enhancer-1: 43; TRHR agonist-1: inactive; KCNH2 WT inh: inactive; TRHR enhancer-2: inactive; TRHR agonist-2: inactive

What do the screens show for `N#Cc1cc(F)c(N2CCNCC2)cc1Cl`?
TRPML1 blocker: inactive; TRPML1 ag: inactive; KCNH2 3.1 inh: inactive; TRHR enhancer-1: inactive; TRHR agonist-1: inactive; KCNH2 WT inh: inactive

How did Nc1ccc2ccc3cccc[n+]3c2c1 do in these assays?
TRPML1 blocker: inactive; TRPML1 ag: 87; KCNH2 3.1 inh: inactive; TRHR enhancer-1: inactive; TRHR agonist-1: 65; KCNH2 WT inh: inactive

What do the screens show for `Cc1ccccc1-n1c(O)c(/C=C/C=Nc2ccccc2)c(=O)[nH]c1=O`?
TRPML1 blocker: inactive; TRPML1 ag: inactive; KCNH2 3.1 inh: inactive; TRHR enhancer-1: inactive; TRHR agonist-1: 32; KCNH2 WT inh: inactive; TRHR enhancer-2: inconclusive; TRHR agonist-2: 21µM

What do the screens show for `N#Cc1ccc(N2CCNCC2)c(F)c1`?
TRPML1 blocker: inactive; TRPML1 ag: inactive; KCNH2 3.1 inh: -76; TRHR enhancer-1: inactive; TRHR agonist-1: inactive; KCNH2 WT inh: inconclusive

How did Nc1ncc(P(=S)(N2CCOCC2)N2CCOCC2)s1 do in these assays?
TRPML1 blocker: inactive; TRPML1 ag: inactive; KCNH2 3.1 inh: inactive; TRHR enhancer-1: inactive; TRHR agonist-1: inactive; KCNH2 WT inh: inactive

Results for Cc1ccc(C)c(CN2C(=O)c3ccccc3Sc3ccc(C(=O)N4CCC5(CC4)OCCO5)cc32)c1 ?
TRPML1 blocker: inactive; TRPML1 ag: inactive; TRHR enhancer-1: inactive; TRHR agonist-1: inactive

How did Cc1ccc(OCCSC2=NN2c2cc(C)nc(N)n2)cc1 do in these assays?
TRPML1 blocker: inactive; TRPML1 ag: inactive; KCNH2 3.1 inh: inactive; TRHR enhancer-1: inactive; TRHR agonist-1: inactive; KCNH2 WT inh: inactive

Results for CC(C(=O)c1ccc2ccccc2c1)N1CCCCC1 (configuration not stated) ?
TRPML1 blocker: inactive; TRPML1 ag: inactive; KCNH2 3.1 inh: inactive; TRHR enhancer-1: inactive; TRHR agonist-1: inactive; KCNH2 WT inh: inactive

What do the screens show for `CCCCCSc1cc(OC)c(CCN(C)C)cc1OC`?
TRPML1 blocker: inactive; TRPML1 ag: inactive; KCNH2 3.1 inh: -70; TRHR enhancer-1: inactive; TRHR agonist-1: inactive; KCNH2 WT inh: inactive

What do the screens show for `O=C(CN1CCOCC1)c1ccc2ccccc2c1`?
TRPML1 ag: inactive

Results for Cn1c(O)c(/C=C/C=Nc2ccccc2)c(=O)n(C)c1=S ?
TRPML1 blocker: inactive; TRPML1 ag: inactive; KCNH2 3.1 inh: inactive; TRHR enhancer-1: inactive; TRHR agonist-1: 45; KCNH2 WT inh: inactive; TRHR enhancer-2: inactive; TRHR agonist-2: inactive

Screens (PubChem BioAssay)
